Measured values taken from PubChem BioAssay AID777 (Sanford-Burnham Center for Chemical Genomics, 2007).
About 19,000 (20%) of roughly 96,000 compounds were called active.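 How the source made its calls: active means blocking of liver enzyme CYP2C9 beyond about 50% at 5 µM (limit read from the data); inactive means the rest.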 Not all results are given here.

biological target: Cytochrome P450 2C9 (Homo sapiens) (UniProt P11712); test: blockers of cytochrome P450 2C9 activity – biochemical, luminescence, ADME assay, primary screen (AID 777); conditions: CYP2C9 Supersomes, luciferin-H conversion, at 5 µM, stronger effect = higher value
Sequence (P11712 whole entry, looked up): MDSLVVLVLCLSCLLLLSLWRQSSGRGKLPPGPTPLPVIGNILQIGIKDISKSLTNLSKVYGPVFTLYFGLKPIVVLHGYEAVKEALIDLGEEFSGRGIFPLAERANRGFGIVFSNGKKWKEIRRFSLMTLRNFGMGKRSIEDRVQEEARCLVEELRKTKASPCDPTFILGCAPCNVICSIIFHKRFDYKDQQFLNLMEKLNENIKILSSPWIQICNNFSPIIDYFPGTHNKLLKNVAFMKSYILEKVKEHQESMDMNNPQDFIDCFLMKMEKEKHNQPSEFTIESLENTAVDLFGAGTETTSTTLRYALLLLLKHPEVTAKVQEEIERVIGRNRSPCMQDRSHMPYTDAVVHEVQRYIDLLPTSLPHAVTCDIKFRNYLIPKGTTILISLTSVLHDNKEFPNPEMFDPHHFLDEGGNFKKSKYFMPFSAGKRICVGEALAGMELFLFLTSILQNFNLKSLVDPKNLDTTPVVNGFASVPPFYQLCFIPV

inhibition, inactive:
COc1cc(/C=N/NC(=O)Nc2ccccc2)ccc1OCCOc1ccccc1C 11.2%
O=c1cc(-c2ccccc2)nc(N2CCCCC2)[nH]1 -5.8%
CCCCCNC(=O)Cc1ccc(OC)cc1 14.9%
COCCCN1C(=O)C(=O)/C(=C(/O)c2ccc3c(c2)CC(C)O3)C1c1cccnc1 (stereo not given) -1%
COc1cc(OC)cc(C(=O)Nc2ncc3c(n2)CC(C)(C)CC3=O)c1 -12.1%
FC(F)(F)c1cccc(-c2cc3ccccc3nc2N2CCCC2)c1 11.5%
CCC(=O)Nc1ccccc1N1CCN(S(C)(=O)=O)CC1 -0.9%
CCCOc1ccc(-c2nc(N)n[nH]2)cc1 3.7%
CCOc1c(OC)cc(C2C(C#N)=C(N)Oc3n[nH]c(-c4ccncc4)c32)cc1OC (stereo not given) 20.1%
Cc1cc(Nc2ccccc2)nc(N)n1 -6.6%
CCOC(=O)N1CCN(C(=O)c2cn(C)c3ccc(S(=O)(=O)N4CCCC4)cc3c2=O)CC1 -6.2%
O=C1c2cccc3cccc(c23)N1CN1CCN(c2ccccn2)CC1 -43%
O=C(O)CCSc1nnc(-c2ccccc2)n1-c1ccccc1 -14.5%
CC(=O)NC(Cc1ccc(F)cc1)C(=O)O (stereo not given) 6.7%
CCCCCCOC(=O)NCC(O)c1ccccc1 (stereo not given) 23.8%
COc1ccc(Cl)cc1C(=O)NCc1cn(C)nc1C 1.3%
CCOc1ccc(-c2nc(C)sc2CC(=O)O)cc1 -0.3%
COC(=O)Cc1cc(=O)oc2c(C)c(O)ccc12 -19.4%
CSc1nc2ccc(S(=O)(=O)N3CCc4ccccc43)cc2s1 15.3%
CC1=C(C(=O)Nc2ccccc2)C(c2ccco2)C(C#N)=C(SCC(N)=O)N1 (stereo not given) 5.8%
CCOC(=O)c1c(-n2cnnn2)sc(C)c1C 10.3%
O=C(C1=C(O)C(=O)N(Cc2ccccc2)C1c1ccco1)c1ccco1 (stereo not given) 24%
S=C1NC(c2ccccc2)=NCN1c1ccc(Br)cc1 19.4%
CCCC(O)(c1ccc(OC)cc1)C(CN(C)C)c1ccccc1 (stereo not given) -8.2%
CCC1CCCCN1CCCNC(=O)Cn1nc(-c2ccccc2)ccc1=O (stereo not given) 9.1%
COc1ccc(-c2nnco2)cc1OC -14.9%
O=S(=O)(NCc1ccccn1)c1ccc(F)cc1 -1.3%
C/C(=C\C(=O)c1ccc(Br)cc1)N1CCCCC1 2.1%
CCOC(=O)C1CCN(Cc2coc3ccc(Cl)cc3c2=O)CC1 -49.2%
COc1ccc(NC(=O)CC2COc3ccccc3O2)c(OC)c1 (stereo not given) 5.9%
O=C(O)CC(Cn1cnnn1)c1ccccc1 (stereo not given) -8.1%
CC(C)C(=O)Nc1ccc2c(c1)oc1ccccc12 1.8%
CCCc1ccc(-c2csc(NC(=O)Cc3cccs3)n2)cc1 42.2%
O=C(CCOc1ccccc1)NCc1ccccc1 6.9%
CCCC(=O)N=c1sc2cccc(F)c2n1C 14.7%
O=C(N/N=C/c1ccc(O)cc1)/C(=C/c1ccc([N+](=O)[O-])cc1)NC(=O)c1ccccc1 -2.6%
COc1cccc(OCCOc2cccc(/C=N/n3cnnc3)c2)c1 40%
CCOC(=O)CN1C(=O)C(O)(CC(=O)c2ccccn2)c2ccccc21 (stereo not given) 26%
COc1ccc(C(=O)Nc2nncs2)c(OC)c1 -1.4%
O=C(O)c1cc2ccccc2c(=O)s1 -1.7%
O=C(COC(=O)CCC(=O)c1cccs1)NCc1ccco1 2.9%
CC(=O)Nc1ccc(N2CCOCC2)c(C(=O)Nc2cccc(C)c2)c1 49.6%
CN(C)/C(CN1CCCCC1)=C1\N=C(c2ccccc2)OC1=O 20.2%
O=C(Nc1ccccc1)c1cccnc1Nc1ccccc1 1.5%
COc1ccc(C2CC(c3ccccc3)Nc3ncnn32)cc1 (stereo not given) 23.9%
COc1ccccc1NC(=O)C1=C(C)NC2=C(C(=O)CCC2)C1c1ccc(C)o1 (stereo not given) 10.7%
CCOc1ccc(N(CC(=O)NCc2ccc(OC)cc2)S(=O)(=O)c2c(C)noc2C)cc1 3.9%
Cc1ccc(S(=O)(=O)NCC(=O)N(CC(=O)NC(C)(C)C)Cc2cccs2)cc1 -0.5%
O=C(CSCc1ccc([N+](=O)[O-])cc1)NCCSCc1ccccc1 44.2%
O=C(Nc1ccccc1[N+](=O)[O-])C1C(c2ccccc2)=C1c1ccccc1 18.8%
Cc1cccc(N2CCN(C(c3ccccc3)c3nnnn3CC3CCCO3)CC2)c1C (stereo not given) 37.3%
Nc1c(-c2cccc(Cl)c2)cnn1-c1cccc([N+](=O)[O-])c1 4.4%
C/C(=N\c1nc2ccccc2n1C)c1cc(Cl)ccc1O -7.5%
COc1ccc2c(c1OC)C(=O)N(c1ncn[nH]1)C2 -23.9%
Cn1c(NC(=O)c2ccco2)c(-c2ccccc2Cl)c(=O)c2ccccc21 -3.7%
CCCCn1c(=S)[nH]c2ncccc2c1=O 13.8%
CC(C)CC(=O)N/C(N)=N/c1nc2ccccc2s1 27.6%
CCCCOc1ccc(CSC(=N)N)cc1[N+](=O)[O-] 20%
CCOC(=O)N1CCN(C(=O)COc2ccc(Cl)cc2C)CC1 -15.4%
CCOc1ncccc1C(=O)OCc1cn2cc(Cl)ccc2n1 45%
COc1ccc(Cc2nnnn2CC(=O)O)cc1 -11.9%
Cc1cc(Oc2ccccc2)nc(N2CCOCC2)n1 26.5%
O=C1c2ccccc2C(O)N1Cc1ccccc1Cl (stereo not given) -6.9%
N#C/C(=C\c1ccccc1)c1n[nH]c(Cn2cncn2)n1 27%
O=C(OC(C(=O)NC1CCCC1)c1ccc(F)cc1)c1ccno1 (stereo not given) 13.9%
O=C(Nc1ccc(S(=O)(=O)N2CCCCC2)cc1)c1cnccn1 23.2%
O=C(O)CCC(=O)N(Cc1ccco1)c1nc(-c2ccccc2)cs1 5.2%
O=C(NCC1CCC(C(=O)O)CC1)OCc1ccccc1 (stereo not given) -10.5%
CCCSC(=S)NC1CCS(=O)(=O)C1 (stereo not given) 19.1%
Cn1c(=O)n(C)c(=O)n(CC(=O)N2CCCCC2)c1=O -13.7%
Cc1nc2ccc(NC(=O)C(F)(F)F)cc2o1 4.8%
CNC(=O)c1nnn(-c2ccccc2)c1C(=O)NC -7.1%
CC(=O)N/C(=C/c1ccc(Cl)cc1)C(=O)NCCc1c[nH]c2ccccc12 -168%
Cc1ccc(SCC2=NNC(=O)C2)cc1 -7.3%
COc1cc2ccccc2cc1C(=O)Nc1ccc(S(=O)(=O)Nc2cc(C)on2)cc1 3.1%
CCn1c(SCC(=O)Nc2nc(C)cs2)nnc1C(C)NC(=O)c1ccccc1 (stereo not given) 21.2%

inhibition, active:
Cc1ccccc1N1C(=O)C2ON(c3ccccc3)C(c3ccncc3)C2C1=O (stereo not given) 65.9%
CCCCCN1CC(O)=C(c2nc(-c3ccc(Cl)cc3)cs2)C1=N 62.1%
CCOC(=O)c1sc(NC(=O)c2cc(S(=O)(=O)N3CCOCC3)ccc2C)nc1C 71%
COc1cc(C(=O)OC(C)C(=O)NCC2CCCCC2)cc(NC(=O)c2ccco2)c1OC (stereo not given) 81.6%
O=C(Nc1ccccc1)c1nnsc1S(=O)(=O)c1ccc(Cl)cc1 74.9%
CC(C)(C)c1cc(=O)n2c(nc3ccccc32)[nH]1 52%
COc1ccc(C2CC(=O)Nc3cc(C)c(C)cc32)c(OC)c1OC (stereo not given) 57%
CCOc1ccccc1C1CC(c2ccc(Cl)cc2)Nc2nc(N)nn21 (stereo not given) 51.1%
O=C(CCN1C(=O)c2ccccc2C1=O)Nc1ccncc1 65.7%
Cc1cccc(N2CCN(S(=O)(=O)c3ccc4[nH]c(=O)c(=O)[nH]c4c3)CC2C)c1 (stereo not given) 52.5%
COc1ccc(S(=O)(=O)N(CCCN2CCCC2=O)Cc2cc3c(C)ccc(C)c3[nH]c2=O)cc1 85.6%
Cc1ccc(S(=O)(=O)C(C#N)c2nc3ccccc3nc2N2CCCC2)cc1C (stereo not given) 93.4%
COc1cc(/C=N/O)cc(Br)c1OS(=O)(=O)c1ccc(C)cc1 67.9%
C=CCn1c(SCn2nnc3ccccc3c2=O)nnc1-c1ccc(Cl)cc1 67.1%
COc1ccc(CN(C(=O)c2cccs2)c2nccs2)cc1OC 99%
O=C(COc1ccc2c3c(c(=O)oc2c1)CCC3)NC1CCCCC1 73.7%
CCC(C(=O)NCc1ccc(OC)cc1)n1nc(C)n2c(cc3occc32)c1=O (stereo not given) 82.8%
NC(=O)C1(N2CCCCC2)CCN(C2CC(=O)N(Cc3ccc(N4CCCC4=O)cc3)C2=O)CC1 (stereo not given) 50.1%
Cc1noc(C)c1C(=O)OCC(=O)/C=C1\N(C)c2ccccc2C1(C)C 55.7%
